Screening results: PubChem, SRMLSC
DPM-DC inhibit – S. pneumoniae DPM-DC inhibition; purified DPM-DC, PK/LDH coupled NADH fluorescence; calls only at 10 µM; hit rate 0.49% among 65,000; AID 556;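 active means the 320 compounds with the highest percent inhibition in the single-dose primary screen, excluding strongly autofluorescent ones, cut at about 32% in these data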;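 further: kinetic rate of NADH fluorescence loss reporting ADP formed by the decarboxylase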
A340 absorber – compounds absorbing at 340 nm. 65,000 tested, under 10 active. compound absorbance at 340 nm, fold over control. fold change at 10 µM;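 active means at 10 µM dose, initial 340 nm absorbance at least 2 fold that of control wells; inactive means change under 2 fold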;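 further: initial absorbance extrapolated from kinetic A340 decline of NADH oxidation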
Spn MK inh – S. pneumoniae mevalonate kinase inhibition. hit rate 0.48% among 65,000. purified MK, PK/LDH-coupled NADH absorbance 340 nm. inhibition, % at 10 µM;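 active means ranked among the strongest by inhibition in the single 10 µM screen, a fixed top-ranked set picked for dose follow-up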
NADH coupling – inhibitors of enzymes used to reach an NAD/NADH endpoint | coupled PK/LDH NADH assays, four targets | IC50, µM (titrated, usually from 10 µM), for the others: top-dose inhibition | hit rate 0.02% among 65,000 | AID 774;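 active means single-dose screening hits from any of four coupled enzyme assays that gave an IC50 when retested across doses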;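 further: the DPM-DC format reads NADH fluorescence rather than 340 nm absorbance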
Spn PMK inh – blocks S. pneumoniae phosphomevalonate kinase; purified PMK, PK/LDH-coupled NADH absorbance 340 nm; inhibition, % at 10 µM; hit rate 0.49% among 65,000;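 active means top-ranked compounds by inhibition in the single 10 µM screen, taking a fixed number of the strongest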;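 further: 0% = full reaction with DMSO carrier and 100% = background rate without enzyme reaction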
Fluor 339 460 – intrinsic fluorescence of library compounds, ex339/em460 – biochemical, MLSMR library, data from DPM-DC assay, artefact control, profiling panel | compound autofluorescence, ex339/em460 nm, NADH buffer; hits give high values; 1 = no-compound wells, NADH background | hit rate 5.5% among 65,000 | AID 709 | fluorescence fold increase at 10 µM;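 active means at 10 µM, mean starting fluorescence two-fold or more over control wells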;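 further: signal is the first read of a kinetic run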
* = called active by the depositor. This is a sample that favours compounds with a hit; in the whole collection about 6.5% have one here.

Results for CC1CCN(c2nc(-c3ccco3)c3c(c2C#N)CC(C)(C)OC3)CC1 ?
A340 absorber: 1.05; Spn MK inh: 7.0; NADH coupling: 11.0%; Spn PMK inh: 15.0; Fluor 339 460: 2.07*

Results for CC1(C)CC(=O)C(C(C2=C(O)CC(C)(C)CC2=O)c2cccnc2)C(=O)C1 (stereo not drawn) ?
DPM-DC inhibit: inactive; A340 absorber: 1.04; Spn MK inh: 7.0; NADH coupling: 7.0%; Spn PMK inh: 13.0; Fluor 339 460: 1.08

Results for CCOC(=O)c1cc2c(=O)n(C)c3ccccc3c2s1 ?
DPM-DC inhibit: active; A340 absorber: 1.01; Spn MK inh: 6.0; NADH coupling: 21.0%; Spn PMK inh: 14.0; Fluor 339 460: 2.77*

Results for CN(C)c1ccc2c(O)cc(=O)n(C)c2c1 ?
A340 absorber: 1.13; Spn MK inh: 6.0; NADH coupling: 3.0%; Spn PMK inh: 0.0; Fluor 339 460: 2.27*

What do the screens show for `Cc1ccc(S(=O)(=O)Nc2nc3ccc(S(=O)(=O)N4CCCC4)cc3s2)cc1`?
DPM-DC inhibit: inactive; A340 absorber: 1; Spn MK inh: 3.0; NADH coupling: 3.0%; Spn PMK inh: 4.0; Fluor 339 460: 1.22

How did CC(C)C(=O)Nc1c2c(nc3ccccc13)N(C)CC2 do in these assays?
A340 absorber: 1.07; Spn MK inh: 7.0; NADH coupling: 8.0%; Spn PMK inh: 8.0; Fluor 339 460: 2.19*

How did N#Cc1c(C(F)(F)F)cc(C2CC2)[nH]c1=O do in these assays?
A340 absorber: 1.08; Spn MK inh: 3.0; NADH coupling: 5.0%; Spn PMK inh: 7.0; Fluor 339 460: 2.15*

Results for CC(C)C(=O)N1CCN(c2nc(-c3ccccc3)c3c(c2C#N)CCCC3)CC1 ?
A340 absorber: 1; Spn MK inh: 3.0; NADH coupling: 4.0%; Spn PMK inh: 2.0; Fluor 339 460: 2.25*

What do the screens show for `Cc1ccc(CSC2=NCCN2C(=O)C2CC2)cc1`?
DPM-DC inhibit: inactive; A340 absorber: 1; Spn MK inh: 3.0; NADH coupling: 3.0%; Spn PMK inh: 12.0; Fluor 339 460: 1.07

What do the screens show for `Cc1c(NC(=O)NCCN2C(=O)C3C4C=CC(C4)C3C2=O)c(=O)n(-c2ccccc2)n1C` (stereo not drawn)?
DPM-DC inhibit: inactive; A340 absorber: 1.05; Spn MK inh: 0.0; NADH coupling: 6.0%; Spn PMK inh: 17.0; Fluor 339 460: 1.09

How did Cc1nc2c(C(=O)O)cnn2c(C)c1Cc1ccccc1F do in these assays?
DPM-DC inhibit: inactive; A340 absorber: 1; Spn MK inh: 1.0; NADH coupling: 13.0%; Spn PMK inh: 19.0; Fluor 339 460: 1.58

Results for O=C(Nc1ncnc2c1ncn2C1OC(COC(=O)c2ccccc2)C(F)C1O)c1ccccc1 (stereo not drawn) ?
DPM-DC inhibit: inactive; A340 absorber: 1.03; Spn MK inh: 0.0; NADH coupling: 2.0%; Spn PMK inh: 7.0; Fluor 339 460: 1.09

What do the screens show for `COCc1cc(C)nc(N2CCN(c3ccccc3)CC2)c1C#N`?
DPM-DC inhibit: inactive; A340 absorber: 1.03; Spn MK inh: 0.0; NADH coupling: 0.0%; Spn PMK inh: 0.0; Fluor 339 460: 1.18

Results for CC1CCCC(C)N1C(=O)CSc1nnc(C2CCCCC2)o1 (stereo not drawn) ?
DPM-DC inhibit: inactive; A340 absorber: 0.99; Spn MK inh: 7.0; NADH coupling: 6.0%; Spn PMK inh: 6.0; Fluor 339 460: 1.15

Results for N=c1c(C(=O)NC2CCCC2)cc2c(=O)n3ccccc3nc2n1C1CCCC1 ?
A340 absorber: 1.02; Spn MK inh: 0.0; NADH coupling: 6.0%; Spn PMK inh: 12.0; Fluor 339 460: 5.21*

How did O=C(Nc1cc(=O)c2ccccc2o1)N1CCCCC1 do in these assays?
DPM-DC inhibit: inactive; A340 absorber: 1.11; Spn MK inh: 11.0; NADH coupling: 4.0%; Spn PMK inh: 0.0; Fluor 339 460: 1.18

How did O=C(CN1CCC(n2nnc3cc(F)ccc32)CC1)NCCc1nc2ccccc2[nH]1 do in these assays?
DPM-DC inhibit: inactive; A340 absorber: 0.99; Spn MK inh: 6.0; NADH coupling: 7.0%; Spn PMK inh: 14.0; Fluor 339 460: 1.07

Results for CCOC(=O)N1CCN(C(=O)C2CCN(S(=O)(=O)N3CCCC3)CC2)CC1 ?
DPM-DC inhibit: inactive; A340 absorber: 1.02; Spn MK inh: 0.0; NADH coupling: 9.0%; Spn PMK inh: 26.0*; Fluor 339 460: 1.06

Results for CCOC(=O)C1CCCN(C(=O)C2CCCN(S(C)(=O)=O)C2)C1 (stereo not drawn) ?
DPM-DC inhibit: inactive; A340 absorber: 0.99; Spn MK inh: 1.0; NADH coupling: 9.0%; Spn PMK inh: 26.0*; Fluor 339 460: 1.06

Results for O=C(Cn1c(=O)n(CCCC(=O)NC2CCCC2)c(=O)c2ccccc21)NCCC1=CCCCC1 ?
DPM-DC inhibit: inactive; A340 absorber: 1.05; Spn MK inh: 1.0; NADH coupling: 3.0%; Spn PMK inh: 9.0; Fluor 339 460: 1.09

How did Cn1nc(CC(=O)Nc2ncc(Br)s2)c2ccccc2c1=O do in these assays?
DPM-DC inhibit: inactive; A340 absorber: 1.04; Spn MK inh: 0.0; NADH coupling: 8.0%; Spn PMK inh: 25.0*; Fluor 339 460: 1.07

How did CCSc1nc2c(c(=O)[nH]1)C(C(C)C)C(C#N)=C(N)O2 (stereo not drawn) do in these assays?
DPM-DC inhibit: inactive; A340 absorber: 1.03; Spn MK inh: 7.0; NADH coupling: 5.0%; Spn PMK inh: 7.0; Fluor 339 460: 1.07

What do the screens show for `O=C(CSc1nccn1-c1ccc(Cl)cc1)NCc1ccc2c(c1)OCO2`?
DPM-DC inhibit: inactive; A340 absorber: 1.02; Spn MK inh: 7.0; NADH coupling: 4.0%; Spn PMK inh: 0.0; Fluor 339 460: 1.03

How did COc1ccc(C(=O)N2CCN(c3nc4cc(C)ccc4cc3C#N)CC2)c(OC)c1 do in these assays?
DPM-DC inhibit: inactive; A340 absorber: 1; Spn MK inh: 6.0; NADH coupling: 2.0%; Spn PMK inh: 6.0; Fluor 339 460: 1.41

Results for c1ccc(CCNc2nc3ccccc3n3nnnc23)cc1 ?
DPM-DC inhibit: inactive; A340 absorber: 1.05; Spn MK inh: 0.0; NADH coupling: 7.0%; Spn PMK inh: 13.0; Fluor 339 460: 2.58*

Results for COc1ccc(CNC(=O)c2ccc3c(c2)N(C)C(=O)CS3=O)cc1 (stereo not drawn) ?
DPM-DC inhibit: inactive; A340 absorber: 1.05; Spn MK inh: 6.0; NADH coupling: 4.0%; Spn PMK inh: 5.0; Fluor 339 460: 1.09

Results for COCCn1c(N)c(C(=O)NCC2CCCO2)c2nc3ccccc3nc21 (stereo not drawn) ?
A340 absorber: 1.06; Spn MK inh: 11.0; NADH coupling: 7.0%; Spn PMK inh: 3.0; Fluor 339 460: 2.35*

Results for CC(=O)Nc1ccc2nc(C3CCCCC3)[nH]c2c1 ?
DPM-DC inhibit: inactive; A340 absorber: 1.01; Spn MK inh: 4.0; NADH coupling: 2.0%; Spn PMK inh: 1.0; Fluor 339 460: 1.18

How did CCOc1ccc(S(=O)(=O)Nc2nc3ccccc3nc2N2CCN(C)CC2)cc1 do in these assays?
DPM-DC inhibit: inactive; A340 absorber: 1.08; Spn MK inh: 9.0; NADH coupling: 12.0%; Spn PMK inh: 4.0; Fluor 339 460: 1.66
